# Over roughly 33,000 sequences, “E-score (-0.5 to 0.5)” has its median near -0.013; the highest 2% begin near 0.3. This is one part of a sample in which the highest values are shown more often than they occur.
# Target: T1, Msn1 (UniProt P22148)
# T1 sequence: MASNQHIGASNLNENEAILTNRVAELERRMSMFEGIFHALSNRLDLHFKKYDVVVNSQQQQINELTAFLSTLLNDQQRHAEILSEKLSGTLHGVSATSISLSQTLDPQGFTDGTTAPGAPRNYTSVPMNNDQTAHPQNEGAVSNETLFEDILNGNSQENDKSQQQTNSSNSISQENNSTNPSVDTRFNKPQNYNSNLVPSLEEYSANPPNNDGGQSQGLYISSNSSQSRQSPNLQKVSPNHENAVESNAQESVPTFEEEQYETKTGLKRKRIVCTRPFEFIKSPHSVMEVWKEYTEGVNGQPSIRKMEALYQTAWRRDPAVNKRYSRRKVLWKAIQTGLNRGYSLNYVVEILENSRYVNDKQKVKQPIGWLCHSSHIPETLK
# Assay: PBM E-score (8-mer binding enrichment) (E-score (-0.5 to 0.5)); higher = stronger / more preferred TF binding
# Settings: protein concentration: 200 nM; construct: GST-full length
# How it was run: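 The E-score, a modified Wilcoxon-Mann-Whitney statistic, was computed by the Universal PBM Analysis Suite for every ungapped eight-base word pooled with its reverse complement. Scans behind it were normalised with masliner after bound GST-tagged yeast transcription factors were detected with fluorescent anti-GST. The proteins, at about 100-200 nM, had been applied to universal all-10-mer Agilent arrays made double-stranded by primer extension.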
row,Sequence,PBM E-score
1,ACGATAGT,0.0402
2,CTCTTGTA,0.035
3,TCGACAGA,-0.101
4,ACTGTCCG,0.183
5,GGGTCCGA,-0.115
6,AATTGTCC,0.488
7,AGCCCCGC,-0.0507
8,TGTCACAA,0.378
9,CTCGGATA,0.157
10,CTCGGACA,0.44
11,AAGCTGGT,-0.026
12,ACCGTCGT,0.142
13,AATGTCAA,0.3
14,TCGACACA,0.133
15,ATTAGAGA,0.00489
16,CGCGTGTA,0.114
17,AGGACCAC,-0.124
18,AAAATTTG,0.16
19,TGTCTGAA,0.364
20,ATCCTAAC,0.0664
21,CAGACAAG,0.28
22,GACAATCA,0.217
23,ATTGCGGA,0.145
24,AATACATG,0.0057
25,CCATTAAC,0.139

row,Sequence,PBM E-score
1,ATAAAGTC,0.305
2,ACTAATCA,0.152
3,GACACAAA,0.395
4,AACATTCA,-0.0503
5,GAGACCTC,-0.0881
6,CTCTTAGC,-0.0929
7,CAAATGTC,0.471
8,AAGGATTG,0.191
9,GAAGGTGA,-0.0331
10,AAATGTAT,0.28
11,AAATAGCA,-0.00406
12,CTGATGTC,0.282
13,AGAGTAAA,-0.0814
14,AACAGCGG,-0.0502
15,AAGTCCGG,0.22
16,GAAGGCTC,-0.291
17,AAACGAGC,-0.0279
18,GAGCTCGC,-0.0509
19,ACTAGCGA,0.0418
20,ACAAATGT,0.446
21,ATGTCCGA,0.475
22,CTGTACAG,0.0843
23,ACATTTGG,0.177
24,ATAAATTA,0.343
25,CTGCTACC,-0.0604

row,Sequence,PBM E-score
1,CTCCGAGA,0.152
2,ATTGTCTG,0.34
3,CAGTGCTC,-0.259
4,AGGTACAA,0.394
5,GCTTCCAA,-0.0663
6,AGTCCTGC,0.0243
7,ACCCACGG,-0.17
8,ATGATCTG,0.0873
9,ACGACAAT,0.24
10,AAATTGTC,0.449
11,CACTGCCG,0.0826
12,AGCCTTCC,-0.323
13,TATAGACA,0.405
14,TACATACA,0.207
15,CTCATGTC,0.27
16,AACAATTA,0.165
17,AGACAAGG,0.162
18,GCCGACAA,0.117
19,GACATAGC,0.295
20,ACGACAAC,0.227
21,CACATACA,0.0971
22,CTTTGTGA,0.126
23,TGTCCTAA,0.487
24,CCTTGCGA,0.028
25,ATACATAT,0.264

row,Sequence,PBM E-score
1,ATTATGTG,0.151
2,TTAGAAAA,0.109
3,CCTATGTA,-0.0586
4,GCAGGACA,0.47
5,GAGTACAA,0.262
6,ATCGGACC,0.0183
7,AGGTCCAC,-0.067
8,ATGCCTGC,-0.145
9,AGATTTAT,0.0411
10,CAGGCGGA,0.223
11,CATTGGGG,-0.125
12,AGTTTGTC,0.446
13,ACTAACGC,-0.108
14,ACAAGAGG,-0.011
15,ATTAAAAC,0.156
16,AAATGTCG,0.412
17,TAGCGTCA,-0.0365
18,AATATGTG,0.181
19,GTTCGAGA,0.11
20,GACCACCA,-0.246
21,ACAAGACA,0.34
22,CGGTATCC,-0.224
23,CCGCTGAG,0.00458
24,GGATAGAC,-0.0706
25,ATATGTAA,0.131

row,Sequence,PBM E-score
1,CTAGCGCA,-0.153
2,CGAACATA,0.128
3,CTTAGACA,0.232
4,AAGTTGAT,0.016
5,AGAGTTAT,-0.0142
6,GTAAGCTA,0.0896
7,AGATTGTC,0.369
8,CGACAATA,0.334
9,TCTGGAAA,-0.0457
10,AAAGTCCG,0.342
11,CTCTGATA,0.112
12,CTGACAAG,0.161
13,AAACAGGG,0.09
14,ACAGTCAG,0.0633
15,GAACAATA,0.144
16,ACCCGGTA,0.0382
17,CCATACCA,0.0887
18,CAAGTGAA,0.223
19,CTCCTAAC,-0.278
20,CAGGTTGC,0.0156
21,CAACCAGC,-0.114
22,TAGGGACA,0.484
23,AATGTGCG,-0.0792
24,ACTAGCTG,0.0299
25,AAATATAT,0.306

row,Sequence,PBM E-score
1,CGACCTGA,0.0583
2,CCAAAATC,0.0937
3,AGGGACAG,0.107
4,ATTCAGGC,0.0647
5,ATTTGTTG,0.177
6,TAGGTGAA,0.0103
7,ATGACATG,0.361
8,AGGGGCAG,-0.13
9,GCGAGATA,0.09
10,AGACAATA,0.428
11,GCTACACC,-0.162
12,CCTGACAA,0.202
13,AGGTCCCC,-0.299
14,CATGTCCG,0.436
15,ACACATGT,0.238
16,CAGGACAG,0.259
17,GTTGTCGA,0.00891
18,AACGCTAA,-0.0499
19,GCCTACAA,-0.0308
20,GGACAGAC,0.375
21,CTCGGTAC,0.0483
22,ACATAAAA,0.178
23,CATGACAA,0.383
24,GCCGGTCC,-0.233
25,ATATGTTG,0.0727

row,Sequence,PBM E-score
1,ACGAGGCG,0.0795
2,GTTAGAAA,-0.0269
3,ACCCGAAG,-0.0262
4,TACATTAA,0.277
5,TACATCTA,0.105
6,AATATGTA,0.335
7,CCTCTCAG,-0.339
8,AGCGGACG,0.0534
9,CTCCTACA,-0.187
10,TGACAAAA,0.402
11,AGCATACC,-0.0756
12,CTTATGTA,0.124
13,ACGATGTA,0.00548
14,CGAGAGTC,-0.131
15,GCCACACA,-0.0564
16,CAGATAAG,0.102
17,AAAGCGAT,0.00359
18,CATGGTCA,0.117
19,CGACATAC,0.281
20,GAGACATA,0.448
21,AAGTCGCT,-0.0636
22,ATCTCCGC,-0.208

# — the supplement of paper PMC3334620
